Measurements reported in PubChem BioAssay (NCATS).
Results filed as inconclusive are left out. Activity calls are given as the source filed them. Unless noted, the call rests on the fitted dose curve; in most records, active means well fitted curve in the direction sought with a large enough effect; inconclusive means small, poorly fitted or top-dose-only effect, or another doubt; inactive means no such curve, though single readings can be large; an effect the other way counts as inactive or inconclusive.

Assays:
[1] = target: ATP-dependent 6-phosphofructokinase (Trypanosoma brucei brucei) (UniProt O15648); experiment: qHTS Assay to Find Inhibitors of T. brucei phosphofructokinase: hit validation (AID 492961);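 further: luminescence reports ADP formed as PFK phosphorylates fructose-6-phosphate with ATP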
How it was run: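 Percent activity derived from corrected luminescence, normalized between 0x and 1x enzyme controls, then fitted to concentration-response curves. Conditions: 1.25 nM PFK, 0.1 mM ATP, 0.5 mM F6P, 45 min RT.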

[2] = target: Ubiquitin carboxyl-terminal hydrolase 1 (Homo sapiens) (UniProt O94782); experiment: Inhibitors of USP1/UAF1: Pilot qHTS (AID 504865);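 further: rhodamine fluorescence freed from ubiquitin-rhodamine substrate followed over time; top concentration of the series differs between compounds; nearly all actives have a fitted effect of over 35% in size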
How it was run: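 USP1/UAF1 complex at 1 nM preincubated 15 min at room temperature with compound, then Ub-Rho substrate added at 150 nM final. Fluorescence (480/540 nm) read kinetically in 50 mM HEPES pH 7.8, 0.5 mM EDTA, 1 mM TCEP, 0.1 mg/ml BSA, 0.01% Tween-20.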

[3] = target: Luciferin 4-monooxygenase (Photinus pyralis) (UniProt P08659); experiment: Biochemical firefly luciferase enzyme assay for NPC (AID 624030);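 further: purified P. pyralis luciferase at 10 nM with luciferin and ATP substrate; nearly all actives have a fitted effect of over 70% in size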
How it was run: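 Counter-screen for direct inhibition of the luciferase enzyme by approved-drug library compounds, run at 10 nM enzyme in 50 mM Tris acetate (final). Luminescence was read within 5 min of enzyme-buffer addition and normalized to PTC124 versus DMSO (0%).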

[4] = S16 Schwann cell PMP22 intronic element firefly luciferase assay (AID 624032); further: nearly all actives have a fitted effect of over 30% in size
How it was run: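 Rat S16 Schwann cells stably carrying a PMP22 intronic element-driven Fluc reporter were seeded overnight, then exposed to compounds for 24 h at 37 °C. Luminescence was normalized to PTC124 (positive control) and DMSO (0% activity).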

[5] = S16 Schwann cell PMP22 intronic element beta-lactamase assay (AID 624044; calls by dose curve; further: nearly all actives have a fitted effect of over 15% in size)
How it was run: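 Rat S16 Schwann cells with beta-Lac driven by a PMP22 intronic element, compound-treated 24 h at 37 °C. LiveBLAzer FRET B/G read: 460 nm normalized to potassium clavulanate vs DMSO; 535 nm FRET as viability; concentration-effect curves classified.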

[6] = target: Furin (Homo sapiens) (UniProt P09958); experiment: Furin counterscreen qHTS for Zika virus inhibitors (AID 1347149);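 further: purified recombinant full-length human furin enzyme at 5 nM; fluorescence gain from furin cutting a BOC-RVRR-AMC peptide substrate over 15 min; top concentration of the series differs between compounds; nearly all actives have a fitted effect of over 70% in size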
How it was run: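 Fluorogenic cleavage of BOC-RVRR-AMC (2 microM final, Km ~15 µM) was monitored (ex 340, em 450 nm) at 37C after 15 min RT preincubation of 5 nM furin with compounds in HEPES pH 7.0 buffer with CaCl2 and Triton X-100. Percent inhibition was fitted to a 4-parameter Hill curve.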

[7] = Vero cells viability qHTS for Zika virus inhibitors (AID 1347167)
How it was run: (§1)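 Counter-screen for cytotoxicity of hits from NS2B-NS3 protease qHTS. Overnight-attached cells (2.5 x 10^5 cells/mL, DMEM/4% FBS) were dosed in titration, incubated 24 to 48 hours, then assayed by CellTiter Glo.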

[8] = HepG2 cells viability qHTS for Zika virus inhibitors (AID 1347168)
How it was run: as §1

[9] = Tertiary RLuc qRT-PCR qHTS assay for Zika virus inhibitors (AID 1347169); further: potency means the concentration at half of the fitted maximal effect; nearly all actives have a fitted effect of over 55% in size
How it was run: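 Vero cells (1,000/well) infected with recombinant ZIKV-RLuc (Cambodian) at MOI 1-2 after compound addition, 48-72 hrs at 37 degrees C. Live-cell Renilla luciferase substrate added; luminescence read after 1-1.5 hrs.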

[10] = Primary qHTS for inhibitors of SARS-S pseudo-typed particle cell entry (AID 1479145; calls by dose curve; further: nearly all actives have a fitted effect of over 45% in size)
[11] = Primary qHTS for inhibitors of MERS-S pseudo-typed particle cell entry (AID 1479149; calls by dose curve; further: nearly all actives have a fitted effect of over 60% in size)
[12] = Primary qHTS to identify inhibitors of SARS-CoV-2 cell entry (AID 1645846; calls by dose curve; further: nearly all actives have a fitted effect of over 45% in size); settings: activity change, negative = inhibition: at 57.1 µM (top of the series) unless noted
How it was run: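 HEK293 cells stably expressing human ACE2, pre-treated 1 h with compound, then infected with MLV particles pseudotyped with Wuhan-Hu-1 spike (C-terminal 19-aa truncation). Luciferase luminescence after 48 h at 37 °C, normalised to spike PP and bald PP.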

[13] = target: Glutathione peroxidase 1 (Homo sapiens) (UniProt P07203); experiment: Primary qHTS Assay for Inhibitors of Recombinant Selenoprotein Glutathione Peroxidase 1 (GPX1) (AID 1845191); further: nearly all actives have a fitted effect of over 65% in size
How it was run: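 Recombinant GPX1 (10 nM final) was preincubated with compound for 30 min at room temperature, then reacted with 1 mM GSH, 0.5 mM CHP, 0.5 mM NADPH and 100 nM glutathione reductase; NADPH fluorescence (340/450 nm) was read at 0 and 15 min.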

[14] = target: Phospholipid hydroperoxide glutathione peroxidase GPX4 (Homo sapiens) (UniProt P36969); experiment: Primary qHTS Assay for Inhibitors of Recombinant Selenoprotein Glutathione Peroxidase 4 (GPX4) (AID 1845192); further: nearly all actives have a fitted effect of over 65% in size
How it was run: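 GR-coupled readout: 100 nM GR, 1 mM GSH, 0.5 mM NADPH; NADPH fluorescence (ex 340/em 450 nm) read at t=0 and after 15 min RT. GPX4 200 nM, preincubated 30 min with compound; substrate 0.5 mM CHP.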

[15] = tested on: 3D7; experiment: qHTS profiling for inhibitors of Plasmodium falciparum proliferation (AID 504749); further: nearly all actives have a fitted effect of over 60% in size; settings: P. falciparum in erythrocytes, SYBR Green DNA, 72 h; series mostly up to 28.7 µM
How it was run: (§2)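 P. falciparum-infected erythrocytes (0.3% parasitemia, 2.5% hematocrit final) were exposed to compounds for 72 h at 37 C in 5% CO2, then lysed with SYBR Green buffer overnight at room temperature; parasite DNA fluorescence was normalized to artemisinin and DMSO controls.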

[16] = tested on: AA1029; experiment: as above; settings: P. falciparum in erythrocytes, SYBR Green DNA, 72 h; series mostly up to 28.7 µM
How it was run: as §2

[17] = tested on: AS120; experiment: as above; settings: P. falciparum in erythrocytes, SYBR Green DNA, 72 h; series mostly up to 28.7 µM
How it was run: as §2

[18] = tested on: ATS189; experiment: as above; settings: P. falciparum in erythrocytes, SYBR Green DNA, 72 h; series mostly up to 28.7 µM
How it was run: as §2

[19] = tested on: ATS95; experiment: as above; settings: P. falciparum in erythrocytes, SYBR Green DNA, 72 h; series mostly up to 28.7 µM
How it was run: as §2

[20] = tested on: C2A; experiment: as above; settings: P. falciparum in erythrocytes, SYBR Green DNA, 72 h; series mostly up to 28.7 µM
How it was run: as §2

[21] = tested on: CP185; experiment: as above; settings: P. falciparum in erythrocytes, SYBR Green DNA, 72 h; series mostly up to 28.7 µM
How it was run: as §2

[22] = tested on: CP191; experiment: as above; settings: P. falciparum in erythrocytes, SYBR Green DNA, 72 h; series mostly up to 28.7 µM
How it was run: as §2

[23] = tested on: CP192; experiment: as above; settings: P. falciparum in erythrocytes, SYBR Green DNA, 72 h; series mostly up to 28.7 µM
How it was run: as §2

[24] = tested on: CP194; experiment: as above; settings: P. falciparum in erythrocytes, SYBR Green DNA, 72 h; series mostly up to 28.7 µM
How it was run: as §2

[25] = tested on: CP201; experiment: as above; settings: P. falciparum in erythrocytes, SYBR Green DNA, 72 h; series mostly up to 28.7 µM
How it was run: as §2

[26] = tested on: CP203; experiment: as above; settings: P. falciparum in erythrocytes, SYBR Green DNA, 72 h; series mostly up to 28.7 µM
How it was run: as §2

[27] = tested on: CP211; experiment: as above; settings: P. falciparum in erythrocytes, SYBR Green DNA, 72 h; series mostly up to 28.7 µM
How it was run: as §2

[28] = tested on: CP215; experiment: as above; settings: P. falciparum in erythrocytes, SYBR Green DNA, 72 h; series mostly up to 28.7 µM
How it was run: as §2

[29] = tested on: CP217; experiment: as above; settings: P. falciparum in erythrocytes, SYBR Green DNA, 72 h; series mostly up to 28.7 µM
How it was run: as §2

[30] = tested on: CP237; experiment: as above; settings: P. falciparum in erythrocytes, SYBR Green DNA, 72 h; series mostly up to 28.7 µM
How it was run: as §2

[31] = tested on: CP238; experiment: as above; settings: P. falciparum in erythrocytes, SYBR Green DNA, 72 h; series mostly up to 28.7 µM
How it was run: as §2

[32] = tested on: CP247; experiment: as above; settings: P. falciparum in erythrocytes, SYBR Green DNA, 72 h; series mostly up to 28.7 µM
How it was run: as §2

Sequence of Phospholipid hydroperoxide glutathione peroxidase GPX4 (Homo sapiens) (P36969 whole entry, looked up): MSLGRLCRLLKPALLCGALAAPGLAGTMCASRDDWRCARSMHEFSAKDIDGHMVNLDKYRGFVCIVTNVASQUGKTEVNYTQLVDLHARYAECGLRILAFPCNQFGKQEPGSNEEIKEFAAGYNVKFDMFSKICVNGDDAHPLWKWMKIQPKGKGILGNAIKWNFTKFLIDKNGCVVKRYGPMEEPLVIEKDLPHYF
Sequence of Luciferin 4-monooxygenase (Photinus pyralis) (P08659 whole entry, looked up): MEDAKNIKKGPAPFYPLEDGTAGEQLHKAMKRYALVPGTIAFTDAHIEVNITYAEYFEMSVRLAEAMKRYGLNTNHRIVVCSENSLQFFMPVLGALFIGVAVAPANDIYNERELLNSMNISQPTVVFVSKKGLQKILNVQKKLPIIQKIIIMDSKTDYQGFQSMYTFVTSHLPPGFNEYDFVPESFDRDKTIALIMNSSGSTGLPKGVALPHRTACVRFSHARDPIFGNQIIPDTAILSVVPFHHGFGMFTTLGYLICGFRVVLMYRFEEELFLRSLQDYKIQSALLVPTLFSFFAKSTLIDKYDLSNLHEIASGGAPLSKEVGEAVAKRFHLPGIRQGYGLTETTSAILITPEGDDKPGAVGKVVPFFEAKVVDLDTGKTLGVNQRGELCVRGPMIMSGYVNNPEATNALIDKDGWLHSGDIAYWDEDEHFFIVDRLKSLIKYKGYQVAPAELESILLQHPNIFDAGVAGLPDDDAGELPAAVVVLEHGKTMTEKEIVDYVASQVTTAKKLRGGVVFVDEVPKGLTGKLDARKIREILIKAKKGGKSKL
Sequence of Furin (Homo sapiens) (P09958 whole entry, looked up): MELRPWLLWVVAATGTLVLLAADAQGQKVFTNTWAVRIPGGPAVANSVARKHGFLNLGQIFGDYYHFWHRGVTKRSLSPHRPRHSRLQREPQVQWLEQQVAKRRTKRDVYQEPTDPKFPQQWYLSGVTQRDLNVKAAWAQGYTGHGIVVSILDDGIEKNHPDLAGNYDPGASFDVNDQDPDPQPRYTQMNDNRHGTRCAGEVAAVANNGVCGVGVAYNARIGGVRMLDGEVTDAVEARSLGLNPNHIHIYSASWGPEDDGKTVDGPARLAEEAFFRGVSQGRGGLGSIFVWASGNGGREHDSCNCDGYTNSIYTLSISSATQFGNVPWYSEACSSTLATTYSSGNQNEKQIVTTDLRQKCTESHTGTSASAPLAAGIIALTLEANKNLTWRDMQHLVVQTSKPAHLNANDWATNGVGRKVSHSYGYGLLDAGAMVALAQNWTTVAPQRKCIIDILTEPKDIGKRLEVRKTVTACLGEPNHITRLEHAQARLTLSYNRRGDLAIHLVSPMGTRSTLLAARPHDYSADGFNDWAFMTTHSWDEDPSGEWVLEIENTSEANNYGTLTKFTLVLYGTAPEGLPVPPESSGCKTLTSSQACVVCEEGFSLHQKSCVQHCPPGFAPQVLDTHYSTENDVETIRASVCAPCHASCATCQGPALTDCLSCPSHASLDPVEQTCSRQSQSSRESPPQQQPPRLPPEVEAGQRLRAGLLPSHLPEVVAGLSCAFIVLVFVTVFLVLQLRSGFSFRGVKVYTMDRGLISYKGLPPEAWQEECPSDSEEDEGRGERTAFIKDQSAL
Sequence of ATP-dependent 6-phosphofructokinase (Trypanosoma brucei brucei) (O15648 whole entry, looked up): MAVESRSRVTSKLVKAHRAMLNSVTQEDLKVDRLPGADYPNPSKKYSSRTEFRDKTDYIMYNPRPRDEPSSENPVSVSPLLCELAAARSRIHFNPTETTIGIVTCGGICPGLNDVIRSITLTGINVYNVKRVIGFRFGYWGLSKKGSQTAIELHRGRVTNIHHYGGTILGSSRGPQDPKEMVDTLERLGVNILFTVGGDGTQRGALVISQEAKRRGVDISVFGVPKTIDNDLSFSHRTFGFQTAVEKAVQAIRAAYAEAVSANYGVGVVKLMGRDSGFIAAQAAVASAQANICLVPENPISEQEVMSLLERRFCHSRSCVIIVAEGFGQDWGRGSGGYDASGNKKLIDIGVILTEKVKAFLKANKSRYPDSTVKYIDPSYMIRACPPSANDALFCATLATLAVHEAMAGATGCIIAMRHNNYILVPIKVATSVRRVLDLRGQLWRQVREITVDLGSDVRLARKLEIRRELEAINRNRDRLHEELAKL
Sequence of Ubiquitin carboxyl-terminal hydrolase 1 (Homo sapiens) (O94782 whole entry, looked up): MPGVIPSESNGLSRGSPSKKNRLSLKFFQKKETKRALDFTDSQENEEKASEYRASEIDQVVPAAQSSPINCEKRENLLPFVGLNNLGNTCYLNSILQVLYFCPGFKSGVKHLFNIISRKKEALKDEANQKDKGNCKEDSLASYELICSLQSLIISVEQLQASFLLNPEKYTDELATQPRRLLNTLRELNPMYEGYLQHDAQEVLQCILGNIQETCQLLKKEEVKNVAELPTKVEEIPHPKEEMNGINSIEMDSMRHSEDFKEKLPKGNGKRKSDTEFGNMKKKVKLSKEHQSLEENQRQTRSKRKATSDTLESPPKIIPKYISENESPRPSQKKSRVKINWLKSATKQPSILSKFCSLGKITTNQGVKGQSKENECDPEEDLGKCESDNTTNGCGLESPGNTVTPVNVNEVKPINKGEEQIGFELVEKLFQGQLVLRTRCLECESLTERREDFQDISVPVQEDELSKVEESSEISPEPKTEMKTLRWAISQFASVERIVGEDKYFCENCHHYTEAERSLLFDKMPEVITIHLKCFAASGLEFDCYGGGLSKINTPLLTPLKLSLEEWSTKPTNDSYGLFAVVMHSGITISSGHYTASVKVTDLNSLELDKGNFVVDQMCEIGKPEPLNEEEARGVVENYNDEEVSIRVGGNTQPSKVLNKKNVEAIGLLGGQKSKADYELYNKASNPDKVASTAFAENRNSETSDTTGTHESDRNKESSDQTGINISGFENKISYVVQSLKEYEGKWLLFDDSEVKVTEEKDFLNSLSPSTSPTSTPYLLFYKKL
Sequence of Glutathione peroxidase 1 (Homo sapiens) (P07203 whole entry, looked up): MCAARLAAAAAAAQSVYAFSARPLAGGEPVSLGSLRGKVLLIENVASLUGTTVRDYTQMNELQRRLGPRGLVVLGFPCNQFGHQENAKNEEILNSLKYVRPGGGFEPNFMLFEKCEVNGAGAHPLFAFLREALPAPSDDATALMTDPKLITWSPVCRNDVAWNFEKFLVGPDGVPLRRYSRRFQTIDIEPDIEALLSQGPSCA

CO[C@H]1[C@@H](O)CC(OC2[C@@H](O)CC(OC3[C@@H](O)C[C@H](OC4CC[C@@]5(C)C(CCC6C5CC(O)[C@]5(C)[C@H](C7=CC(=O)OC7)CCC65O)C4)O[C@@H]3C)O[C@@H]2C)O[C@@H]1C (some centres not stated)
inactive: Potency [1] | Potency [2] | Potency [3] | Potency [4] | Potency [5] | Potency [6] | Potency [7] | Potency [8] | Potency [10] | Potency [11] | Potency [13] | Potency [14] | Potency [15] | Potency [16] | Potency [17] | Potency [18] | Potency [19] | Potency [20] | Potency [21] | Potency [22] | Potency [23] | Potency [24] | Potency [25] | Potency [26] | Potency [27] | Potency [28] | Potency [29] | Potency [30] | Potency [31] | Potency [32]
-97.7% [at 114 µM]: activity change, negative = inhibition [12]
active: Potency [9] 240 nM
